In PubChem BioAssay (EPA / NIEHS):
Calls of active or inactive are those of the source. How the source made its calls: active means hit-call score of the fitted dose curve at least 0.9, where 1 is the maximum; inactive means score below 0.9.

Legend:
[1] = read-out: TIMP metallopeptidase inhibitor 2 (TIMP2), TIMP2 (gene 7077); assay: BSK_KF3CT_TIMP2: BioMAP Diversity Plus: KF3CT Assay for TIMP metallopeptidase inhibitor 2 (TIMP2) Biomarker Activity (AID 2283071); settings: primary human keratinocytes with fibroblasts; actives raise or lower the signal
How it was run: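 Chemicals were dosed onto human skin primary co-cultures of keratinocytes and foreskin fibroblasts, and TIMP-2 was measured by ELISA after 24 hours. Activity in either direction was fitted relative to DMSO.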

[2] = read-out: Transforming growth factor beta 1 (TGFb1), TGFB1 (gene 7040); assay: BSK_KF3CT_TGFb1: BioMAP Diversity Plus: KF3CT Assay for Transforming growth factor beta 1 (TGFb1) Biomarker Activity (AID 2283072); settings: primary human keratinocytes with fibroblasts; actives raise or lower the signal
How it was run: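 KF3CT co-culture (keratinocytes + fibroblasts), 24 h exposure → TGF-b1 ELISA → bidirectional fit, DMSO = baseline. Parallel SRB total-protein staining (0.1% SRB, 10% TCA fixation, 560 nm) for cytotoxicity.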

[3] = read-out: C-C motif chemokine 2 (Homo sapiens) (UniProt P13500); assay: BSK_KF3CT_MCP1: BioMAP Diversity Plus: KF3CT Assay for Monocyte Chemoattractant Protein 1 (MCP1/CCL2) Biomarker Activity (AID 2283073); settings: primary human keratinocytes with fibroblasts; actives raise or lower the signal
How it was run: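 ELISA readout of MCP-1 after 24 h chemical dosing of a human skin primary co-culture of keratinocytes and foreskin fibroblasts. Activity was fitted in both directions against DMSO.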

[4] = read-out: Matrix Metallopeptidase 9 (MMP9), MMP9 (gene 4318); assay: BSK_KF3CT_MMP9: BioMAP Diversity Plus: KF3CT Assay for Matrix Metallopeptidase 9 (MMP9) Biomarker Activity (AID 2283074); settings: primary human keratinocytes with fibroblasts; actives raise or lower the signal;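 on AC50: MMP9 protein level quantified by ELISA in the co-culture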
How it was run: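 MMP-9 quantified by ELISA after 24 h chemical treatment of primary human skin keratinocyte/fibroblast co-cultures; gain or loss fitted against DMSO, with parallel SRB staining (0.1% SRB, 560 nm) for overt cytotoxicity.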

CD40, CD40 (gene 958) [5] = assay: BSK_LPS_CD40: BioMAP Diversity Plus: LPS Assay for CD40 Biomarker Activity (AID 2283076); settings: primary human HUVEC with PBMC; actives raise or lower the signal
How it was run: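 Cells were dosed, incubated 24 h, then assayed for CD40 by ELISA. Gain or loss of signal was analysed relative to DMSO controls. The culture paired human umbilical vein endothelium with peripheral blood mononuclear cells.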

[6] = read-out: Interleukin-8 (IL8), CXCL8 (gene 3576); assay: BSK_LPS_IL8: BioMAP Diversity Plus: LPS Assay for Interleukin-8 (IL8) Biomarker Activity (AID 2283078); settings: primary human HUVEC with PBMC; actives raise or lower the signal
How it was run: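 Readout is IL-8 by ELISA, taken 24 h after compounds were added to LPS-stimulated endothelial/PBMC co-cultures. Both increases and decreases relative to DMSO control were scored through bidirectional fitting.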

[7] = BSK_LPS_SRB: Viability Assessment in the BioMAP Diversity Plus: LPS Assay (AID 2283079); settings: primary human HUVEC with PBMC;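 further: total protein by sulforhodamine B absorbance as a cytotoxicity measure; measured one day after compound addition; fitted in both directions against DMSO so loss or gain of signal counts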
How it was run: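 Readout is SRB absorbance at 560 nm (0.1% stain, TCA-fixed parallel cultures) as a total-protein cytotoxicity measure. Cells: primary human umbilical vein endothelium plus peripheral blood mononuclear cells, 24 h after chemical exposure; DMSO served as baseline.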

[8] = read-out: Interleukin-1 alpha (IL1a), IL1A (gene 3552); assay: BSK_LPS_IL1a: BioMAP Diversity Plus: LPS Assay for Interleukin-1 alpha (IL1a) Biomarker Activity (AID 2283080); settings: primary human HUVEC with PBMC; actives raise or lower the signal
How it was run: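 ELISA read-out of IL-1 alpha from a human primary vascular co-culture (endothelium plus PBMC) under LPS, sampled 24 hours post-dosing. Activity was fitted in both directions relative to DMSO controls.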

[9] = read-out: Monocyte Chemoattractant Protein-1 (MCP1), CCL2 (gene 6347); assay: BSK_LPS_MCP1: BioMAP Diversity Plus: LPS Assay for Monocyte Chemoattractant Protein-1 (MCP1) Biomarker Activity (AID 2283081); settings: primary human HUVEC with PBMC; actives raise or lower the signal;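 on AC50: secreted MCP-1 protein quantified by ELISA in culture supernatant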
How it was run: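 Human endothelial–PBMC co-cultures were dosed with chemical, then LPS-driven MCP-1 levels were quantified by ELISA at 24 h. Activity in either direction was fitted versus DMSO negative control.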

[10] = BSK_LPS_PGE2: BioMAP Diversity Plus: LPS Assay for Prostaglandin E2 (PGE2) Biomarker Activity (AID 2283082); settings: primary human HUVEC with PBMC; actives raise or lower the signal;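 on AC50: secreted prostaglandin E2 measured by ELISA in LPS-stimulated co-culture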
How it was run: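 Compounds were added to the LPS co-culture of endothelium and PBMC, and PGE2 was measured by ELISA after 24 h. Responses in either direction were fitted with DMSO as baseline.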

[11] = read-out: Macrophage colony-stimulating factor (MCSF), CSF1 (gene 1435); assay: BSK_LPS_MCSF: BioMAP Diversity Plus: LPS Assay for Macrophage colony-stimulating factor (MCSF) Biomarker Activity (AID 2283083); settings: primary human HUVEC with PBMC; actives raise or lower the signal
How it was run: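 ELISA readout of M-CSF after 24 h compound exposure in a human endothelial/PBMC co-culture. Activity, in either direction, is fitted relative to DMSO vehicle.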

[12] = read-out: Tumor necrosis factor (Homo sapiens) (UniProt P01375); assay: BSK_LPS_TNFa: BioMAP Diversity Plus: LPS Assay for Tumour Necrosis Factor alpha (TNFa) Biomarker Activity (AID 2283085); settings: primary human HUVEC with PBMC; actives raise or lower the signal;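 on AC50: TNFa protein level quantified by ELISA in the co-culture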
How it was run: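 Cells (umbilical vein endothelium plus peripheral blood mononuclear cells) were dosed with chemical, incubated 24 h, then TNFa was quantified by ELISA; values derive from bidirectional fitting with DMSO as baseline.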

[13] = read-out: Vascular cell adhesion molecule 1 (VCAM1), VCAM1 (gene 7412); assay: BSK_LPS_VCAM1: BioMAP Diversity Plus: LPS Assay for Vascular cell adhesion molecule 1 (VCAM1) Biomarker Activity (AID 2283086); settings: primary human HUVEC with PBMC; actives raise or lower the signal
How it was run: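 Cells are dosed in an LPS-stimulated endothelial/mononuclear co-culture and, after 24 h, VCAM-1 is quantified by ELISA. Activity in either direction is fitted relative to the DMSO negative control.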

CD38, CD38 (gene 952) = assay: BSK_SAg_CD38: BioMAP Diversity Plus: SAg Assay for CD38 Biomarker Activity (AID 2283087); settings: primary human HUVEC with PBMC; actives raise or lower the signal
How it was run: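 CD38 quantified by ELISA (fluorescence) in a superantigen-activated endothelial cell–PBMC co-culture at 24 h post-dose. Activity fitted in both directions relative to DMSO; parallel SRB and Alamar Blue cytotoxicity read-outs.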

CD40, CD40 (gene 958) [14] = assay: BSK_SAg_CD40: BioMAP Diversity Plus: SAg Assay for CD40 Biomarker Activity (AID 2283088); settings: primary human HUVEC with PBMC; actives raise or lower the signal
How it was run: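 Compounds were dosed onto a human primary endothelial–PBMC co-culture, and after 24 h CD40 was quantified by ELISA using a fluorescence signal. Activity in either direction was fitted relative to DMSO.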

CD69, CD69 (gene 969) = assay: BSK_SAg_CD69: BioMAP Diversity Plus: SAg Assay for CD69 Biomarker Activity (AID 2283089); settings: primary human HUVEC with PBMC; actives raise or lower the signal;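 on AC50: cell surface CD69 protein quantified by ELISA with fluorescence detection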
How it was run: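 Values derive from bidirectional fitting relative to DMSO vehicle. Cells: umbilical vein endothelium plus peripheral blood mononuclear cells, treated 24 h before fluorescent ELISA for CD69.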

[15] = read-out: Monocyte Chemoattractant Protein-1 (MCP1), CCL2 (gene 6347); assay: BSK_SAg_MCP1: BioMAP Diversity Plus: SAg Assay for Monocyte Chemoattractant Protein-1 (MCP1) Biomarker Activity (AID 2283090); settings: primary human HUVEC with PBMC; actives raise or lower the signal
How it was run: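 Values derive from bidirectional fitting of ELISA-measured MCP1 against DMSO controls. Readings were taken 24 h after dosing human vascular endothelial cells co-cultured with peripheral blood mononuclear cells under superantigen stimulation.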

[16] = read-out: E-selectin (Homo sapiens) (UniProt P16581); assay: BSK_LPS_Eselectin: BioMAP Diversity Plus: LPS Assay for Eselectin Biomarker Activity (AID 2283077); settings: primary human HUVEC with PBMC; actives raise or lower the signal
How it was run: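 Primary human vascular co-culture (endothelium plus PBMC) was dosed with chemical, then E-selectin quantified by ELISA at 24 h. Endpoint values derive from bidirectional curve fitting relative to DMSO.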

[17] = read-out: Tissue Factor, F3 (gene 2152); assay: BSK_LPS_TissueFactor: BioMAP Diversity Plus: LPS Assay for Tissue Factor Biomarker Activity (AID 2283084); settings: primary human HUVEC with PBMC; actives raise or lower the signal
How it was run: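 ELISA signal for cell-surface Tissue Factor (CD142) was read 24 h after compound dosing of an LPS-stimulated human endothelial–PBMC primary co-culture. Gain or loss of signal was scored relative to DMSO.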

[18] = read-out: urokinase plasminogen activator (uPA), PLAU (gene 5328); assay: BSK_KF3CT_uPA: BioMAP Diversity Plus: KF3CT Assay for urokinase plasminogen activator (uPA) Biomarker Activity (AID 2283075); settings: primary human keratinocytes with fibroblasts; actives raise or lower the signal
How it was run: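 ELISA read-out of uPA 24 h after dosing human skin keratinocytes co-cultured with foreskin fibroblasts. Signal change fitted both ways relative to DMSO; sulforhodamine B on parallel cultures marks overt cytotoxicity.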

Measured: AC50

Chain of Tumor necrosis factor (Homo sapiens) (P01375 whole entry, looked up): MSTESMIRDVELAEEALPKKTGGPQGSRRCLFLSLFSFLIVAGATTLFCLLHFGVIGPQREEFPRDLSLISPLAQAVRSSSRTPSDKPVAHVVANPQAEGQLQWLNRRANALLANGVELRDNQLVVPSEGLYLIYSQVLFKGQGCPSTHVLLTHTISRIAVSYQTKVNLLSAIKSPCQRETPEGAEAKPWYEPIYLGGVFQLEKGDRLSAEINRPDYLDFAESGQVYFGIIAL
Chain of E-selectin (Homo sapiens) (P16581 whole entry, looked up): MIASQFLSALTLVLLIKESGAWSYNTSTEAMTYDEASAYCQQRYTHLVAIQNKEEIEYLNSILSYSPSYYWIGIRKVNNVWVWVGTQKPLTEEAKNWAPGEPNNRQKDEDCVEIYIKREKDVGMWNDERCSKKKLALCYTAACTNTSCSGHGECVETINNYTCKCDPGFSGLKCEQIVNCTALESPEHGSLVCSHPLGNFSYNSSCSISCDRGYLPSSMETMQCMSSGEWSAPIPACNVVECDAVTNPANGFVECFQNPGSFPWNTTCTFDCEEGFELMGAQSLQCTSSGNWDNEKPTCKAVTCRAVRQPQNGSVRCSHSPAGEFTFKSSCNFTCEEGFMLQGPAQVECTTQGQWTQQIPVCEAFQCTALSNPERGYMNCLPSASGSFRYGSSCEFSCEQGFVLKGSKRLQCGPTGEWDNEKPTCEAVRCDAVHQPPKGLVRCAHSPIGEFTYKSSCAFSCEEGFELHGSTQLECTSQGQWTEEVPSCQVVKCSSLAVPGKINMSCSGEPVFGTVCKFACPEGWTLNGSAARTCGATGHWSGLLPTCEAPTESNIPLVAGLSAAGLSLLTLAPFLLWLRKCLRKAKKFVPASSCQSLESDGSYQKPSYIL

ClC1=C(Cl)[C@]2(Cl)[C@@H]3[C@@H](Cl)[C@H]4O[C@H]4[C@@H]3C1(Cl)C2(Cl)Cl
active: [7] 6.81 µM | [12] 2.42 µM | CD38, CD38 (gene 952) 8.15 µM | CD40, CD40 (gene 958) [14] 11.6 µM
not listed: [16] | [17] | [18]
inactive: all other assays above

CC(C)(O)C(=O)Nc1ccc([N+](=O)[O-])c(C(F)(F)F)c1
active: [10] 0.024 µM | [11] 23.1 µM
not listed: [6] | CD69, CD69 (gene 969) | [18]
inactive: all other assays above

C[C@]12CCC(=O)C=C1CC[C@@H]1[C@@H]2CC[C@@]2(C)[C@H]1CC[C@]2(C)O
not listed: CD69, CD69 (gene 969) | [16] | [17] | [18]
inactive: all other assays above

Clc1ccc(C(Cl)(Cl)Cl)cc1
not listed: CD69, CD69 (gene 969) | [17] | [18]
inactive: all other assays above

CN(C)c1nc(=O)n(C2CCCCC2)c(=O)n1C
not listed: CD69, CD69 (gene 969) | [16] | [18]
inactive: all other assays above

Oc1ccc(C(c2ccc(O)cc2)(C(F)(F)F)C(F)(F)F)cc1
active: [1] 21.1 µM | [2] 23.7 µM | [3] 17.7 µM | [4] 20 µM | CD40, CD40 (gene 958) [5] 18 µM | [6] 32.1 µM | [7] 28 µM | [8] 20.2 µM | [9] 27.5 µM | [10] 19.6 µM | [11] 20.1 µM | [12] 21.5 µM | [13] 23.9 µM | CD38, CD38 (gene 952) 20.6 µM | CD40, CD40 (gene 958) [14] 18.3 µM | [15] 26.5 µM

CCC(C)(c1ccc(O)cc1)c1ccc(O)cc1
inactive: [1] | [2] | [3] | [4] | [6] | [8] | [9] | [12]
active: CD40, CD40 (gene 958) [5] 20 µM | [7] 20 µM | [10] 13.3 µM | [11] 20 µM | [13] 20 µM | CD38, CD38 (gene 952) 25.6 µM | CD40, CD40 (gene 958) [14] 20 µM | CD69, CD69 (gene 969) 20 µM | [15] 20 µM

c1ccc(-c2ccccc2)cc1
not listed: [3] | [17]
inactive: all other assays above

CCC(=O)O[C@H]1CC[C@H]2[C@@H]3CCC4=CC(=O)CC[C@]4(C)[C@H]3CC[C@]12C
active: [1] 30.7 µM | [4] 32.4 µM | [18] 32.5 µM | CD40, CD40 (gene 958) [5] 28 µM | [6] 26.5 µM | [8] 31.9 µM | [9] 25.5 µM | [11] 26 µM | [17] 30.8 µM | [12] 32.1 µM | [13] 30.5 µM | CD38, CD38 (gene 952) 36 µM | CD40, CD40 (gene 958) [14] 31.9 µM | CD69, CD69 (gene 969) 31.1 µM | [15] 30.1 µM
inactive: [3] | [10]

ClC(Cl)=C(c1ccc(Cl)cc1)c1ccc(Cl)cc1
active: [1] 27 µM | [2] 32.6 µM | [3] 20 µM | [4] 20 µM | CD40, CD40 (gene 958) [5] 29.8 µM | [6] 32.1 µM | [8] 26.6 µM | [9] 35.4 µM | [10] 8.02 µM | [17] 32.3 µM | [12] 31.8 µM | [13] 30.4 µM | CD38, CD38 (gene 952) 33.3 µM | CD40, CD40 (gene 958) [14] 32.5 µM | [15] 39.2 µM
